Among all 360,000 compounds or so, about 680 (0.19%) were called active. Cut-off read from the data, not from the text of the source: active = inhibition above about 25%; inactive = the rest. Shown is part of a subset that was picked to be rich in actives.

The target of the experiment is Arf-GAP with SH3 domain, ANK repeat and PH domain-containing protein 1 (Homo sapiens) (UniProt Q9ULH1). The experiment is described as follows: blockers of ASAP1-stimulated ARF1 GTP hydrolysis – biochemical, fluorescence polarization, primary screen (AID 624377).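 Note: 0% = vehicle with enzyme and substrate and 100% = no enzyme.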 As to conditions: GDP FP detection, at 16.5 µM, stronger effect = higher value. On the technique in general: Fluorescence polarisation rises when a labelled molecule tumbles more slowly, as on binding a larger partner.
Arf-GAP with SH3 domain, ANK repeat and PH domain-containing protein 1 (Homo sapiens), sequence (Q9ULH1 325-724 limits assumed): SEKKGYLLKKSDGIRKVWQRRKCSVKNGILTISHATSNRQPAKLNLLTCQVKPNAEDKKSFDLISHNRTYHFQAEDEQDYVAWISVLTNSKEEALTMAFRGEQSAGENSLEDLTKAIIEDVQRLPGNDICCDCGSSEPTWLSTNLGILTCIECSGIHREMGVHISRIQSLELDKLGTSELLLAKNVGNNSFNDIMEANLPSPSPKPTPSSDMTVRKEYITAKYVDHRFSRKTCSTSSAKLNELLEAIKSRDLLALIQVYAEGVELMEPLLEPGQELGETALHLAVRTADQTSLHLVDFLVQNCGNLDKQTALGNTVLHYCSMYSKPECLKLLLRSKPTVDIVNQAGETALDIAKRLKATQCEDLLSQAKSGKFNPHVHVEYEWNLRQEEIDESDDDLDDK
What is called inhibition is the drop in the measured response relative to a control, in per cent. For the molecule `O=C(Nc1c(Cl)c(C2CC2)nn1-c1ccccc1)C(Cl)(Cl)Cl`, the inhibition is 6.91% (inactive).

For `CCCCOCC1CN(CCCC)S(=O)(=O)c2c(Oc3ccc(F)cc3)cccc2O1` (configuration not stated), the inhibition was -4.17% (inactive). To `C=CCNc1nc(N)c(C(=C(C#N)C#N)c2ccccc2)s1` belongs 29.1% (active); to `COC(=O)C1=C(C)N(Cc2cccc(C(F)(F)F)c2)C(=NCc2cccc(C(F)(F)F)c2)NC1c1ccccc1C(F)(F)F` (configuration not stated), 4.19% (inactive). Consider `O=S1(=O)c2c(cccc2N2CCCCC2)O[C@H](COCc2ccccc2)CN1C1CC1`, for which the inhibition was -0.37% (inactive). Under `COC(=O)[C@]12C[C@H](CC(=O)NCc3cccc(C(F)(F)F)c3)C(=O)N(Cc3ccc4c(c3)OCO4)C1=C[C@H](COCc1ccccc1)O[C@@H]2C` stands 2.38% (inactive). For the molecule `C=CC[C@]12C[C@@]3(O[C@H](c4ccc(C(F)(F)F)cc4)N=C3C[C@H](c3ccc(OC)cc3)[C@H]1C)N(C1CCN(Cc3ccccc3)CC1)C2=O`, the inhibition was 5.12% (inactive). Under `CCOc1ccccc1C(=O)N1CCC[C@@H]1C(=O)N1CCC[C@H]1C(=O)NCc1ccccc1` stands -4.19% (inactive); under `COC(=O)C1=C(C(=O)OC)C2C=C(C(C)C)C1C(=O)C2(C)O` (configuration not stated), -14.9% (inactive); under `C[C@H](O)[C@@H]1CN2CCc3ccc(-c4ccc5c(c4)OCO5)cc3[C@@H]2C[C@@H]1N(C)C(=O)C1CCCCC1`, -4.95% (inactive). Under `COC(=O)C1=C(C)N(Cc2ccccc2C(F)(F)F)C(=NCc2ccc(OC)cc2)NC1c1cccc(C(F)(F)F)c1` (configuration not stated) stands -0.5% (inactive); under `COc1cccc(NC(=O)N(C)C[C@@H]2OCc3cn(nn3)CCCC(=O)N([C@@H](C)CO)C[C@H]2C)c1`, -14.2% (inactive); under `CCCCNc1cccc2c1S(=O)(=O)N[C@@H](C)CO2`, 5.97% (inactive). To `COc1ccc(-c2cc(NC=O)c3ncc(-c4cccc(C(=O)N(C)C)c4)n3c2)c(OC)c1` belongs -1.85% (inactive).

Turning to `Nc1ncnc2c1ncn2C1OC(CO)CC1O` (configuration not stated), the inhibition is 3.34% (inactive). To `CC(=O)c1cccc(-c2cnc3c(NC=O)cc(-c4ccc(N5CCN(C)CC5)cc4)cn23)c1` belongs 39.8% (active). Under `Cc1[nH]c2ccccc2c1CC(=O)Nc1ccc(Nc2cccnc2)c(-c2cccc(Cl)c2)c1` stands 23.9% (inactive). `N#Cc1ccc(OCCCN2CCC(C(O)(c3ccccc3)c3ccccc3)CC2)c(F)c1`: the inhibition was 12.3% (inactive). To `CCn1c2ccccc2c2cc(NC(=O)C/C(C)=N/NC(=O)c3ccccc3N)ccc21` belongs 27% (active); to `O=C(NS(=O)(=O)c1cccs1)[C@H]1O[C@@H](n2ccc(=O)[nH]c2=O)[C@H](O)[C@@H]1O`, -0.42% (inactive).

Regarding `Cc1cc(NCCc2c[nH]c3ccccc23)ccc1Oc1cccnc1`, the inhibition was 6.6% (inactive). To `CC(=NNC(=O)c1ccncc1)c1ccc(Cl)c(Cl)c1` belongs -23.7% (inactive); to `C=CCN1C(=O)N(Cc2ccccc2)c2ccccc2S1(=O)=O`, 10.9% (inactive); to `CC(C)CNc1cccc2c1S(=O)(=O)N[C@H](CC(C)C)CO2`, 14.4% (inactive).

As to `Cc1[nH]nc2c1C(c1ccc(Br)cc1)NC2=O` (configuration not stated), the inhibition was 13.4% (inactive). To `COc1ccc(SSc2ccc(OC)cc2C(=O)O)c(C(=O)O)c1` belongs -8.33% (inactive); to `Cc1ccc2nc(SCC(=O)N3CCN(c4ccccc4)CC3)nc(=O)n2c1`, 14.1% (inactive); to `CN1CCCc2nc(-c3ccccc3)ccc21`, 1.42% (inactive). As for `Cc1cccc(-n2ncc(Cl)c(Cl)c2=O)c1`, the inhibition was 24.7% (active). Under `CCOC(=O)CNC(=O)N(C)[C@H]1C[C@H]2c3[nH]c4c(-c5ccc6c(c5)OCO6)cccc4c3CCN2C(=O)[C@H]1[C@H](C)O` stands -4.88% (inactive); under `CC(=O)N(C1=C(Cl)C(=O)c2ccccc2C1=O)c1ccc(C(=O)O)cc1`, 29.4% (active); under `COC(=O)N1Cc2ccnnc2CC1c1ccccc1Br` (configuration not stated), 7.59% (inactive). As for `COC(=O)c1ccc(NCC(=O)c2ccccc2)cc1`, the inhibition is 24.7% (active).

As to `CCN1CCN(CCNC(=O)c2ccc3c(c2)NC(=O)/C(=C\c2ccc(OC)c(OC)c2)S3)CC1`, the inhibition is 25.9% (active). As to `O=C(O)c1cccnc1Sc1ncnc2sc3c(c12)CCC3`, the inhibition is 8.49% (inactive). For the molecule `COc1ccc(-c2ccccc2C2Cc3nnccc3CN2C(=O)Nc2ccccc2)cc1` (configuration not stated), the inhibition is -1.04% (inactive). For `CCn1c2ccccc2c2cc(NC(=O)COC(=O)c3cc(S(=O)(=O)N4CCCCC4)ccc3Cl)ccc21`, the inhibition is 0.3% (inactive). Under `CC(C)(C)c1ccc(S(=O)(=O)NCC2CCN(C(=O)C(=O)c3cc4ccccc4o3)CC2)cc1` stands -6.17% (inactive); under `O=C(NCc1ccccc1)[C@H]1CCCN1C(=O)[C@H]1CCCN1C(=O)c1cc(F)cc(F)c1`, 5.35% (inactive). To `COC(=O)c1cc2c(c3c4cc(F)ccc4n(S(=O)(=O)c4ccccc4)c13)C(=O)N(Cc1ccccc1OC)C2` belongs -0.6% (inactive). Under `c1ccc(-c2cc(-c3nnc4sc(-c5ccccn5)nn34)[nH]n2)cc1` stands 28.1% (active); under `C#CCNc1ccc(C(=O)OCC)cc1`, -6.34% (inactive). As for `O=C(NN=Cc1ccco1)C(=O)Nc1ccc(Cl)c([N+](=O)[O-])c1`, the inhibition was 3.05% (inactive). Under `COC(=O)[C@]12C[C@H](CC(=O)NCCC(C)C)C(=O)N(CCc3ccc(OC)c(OC)c3)C1=C[C@H](C(C)(C)C)O[C@@H]2C` stands 10.4% (inactive).

As to `CCN1C(=O)N[C@@H]2C[C@H](C(=O)N3CCCC3)[C@H](C)[C@H](c3ccccc3)C[C@@H]21`, the inhibition was 9.08% (inactive). Consider `CCCCCCCCN1C(=O)[C@@H](CC(=O)NCCCC)C[C@@]2(C(=O)OC)C1=C[C@H](C(C)(C)C)O[C@@H]2C`, for which the inhibition was -1.77% (inactive).

`CC(=NNC(N)=O)c1ccc(Cl)c(-n2cccc2)c1`: the inhibition was 7.66% (inactive).

The values are drawn from PubChem BioAssay AID624377 (The Scripps Research Institute Molecular Screening Center, 2012).
